Data on 7 compounds can be found in PubChem BioAssay (NCI).

The panel holds about 83,000 compounds, 20% with a hit somewhere; the sample as a whole holds those more often.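 Interpretation: 100, growth as untreated; towards 0, rising growth inhibition; 0, no net growth; 0 to -100, cell death. Compounds scoring below 10 were considered active.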 Unmarked numbers belong to inactive results. Activity calls are given as the source filed them.

Among the test systems are HCT-15 colon; HT29 colon; SNB-75 CNS; SNB-19 CNS; U251 CNS; PC-3 prostate; SK-MEL-5 melanoma; UACC-62 melanoma; LOX IMVI melanoma; SK-MEL-28 melanoma; SK-MEL-2 melanoma; EKVX NSCLC; SN12C renal; UO-31 renal; TK-10 renal; ACHN renal; CAKI-1 renal; A498 renal; CCRF-CEM leukemia; MOLT-4 leukemia.
Common to all, as to test: NCI-60 one-dose screen, 48 h (100 = growth as untreated, 0 = no growth, -100 = all killed)
Holding throughout (details): 10 µM unless noted

With `CC(C)(CO)N(CCO)CCO`, the growth in the assay on HCT-15 colon is 99.7%; in the assay with HT29 colon, 98.6%; with SNB-75 CNS, 102%; in the assay with SNB-19 CNS, 103%; in the assay with U251 CNS, 91.4%; in the assay on PC-3 prostate, 91.4%. Moreover, the growth is 97.1% with SK-MEL-5 melanoma; 101% with UACC-62 melanoma; 100% with LOX IMVI melanoma; 103% in the assay on SK-MEL-28 melanoma; 100% in the assay with SK-MEL-2 melanoma; 116% in the assay on EKVX NSCLC. Further, the growth in the assay on SN12C renal is 99.1%; in the assay on UO-31 renal it was 87.4%; in the assay on TK-10 renal, 95.5%; in the assay with ACHN renal, 97.1%; in the assay on CAKI-1 renal, 100%; in the assay with A498 renal, 111%. The growth in the assay on CCRF-CEM leukemia is 92.8%; with MOLT-4 leukemia, 104%.

Consider `COc1ccc(C2CC(c3ccc(Nc4nc(Nc5ccc(F)cc5)nc(Nc5ccc(F)cc5)n4)cc3)=NN2C(C)=O)cc1` (configuration not stated), for which the growth is 94.4% in the assay on HCT-15 colon; 100% in the assay with HT29 colon; 101% with SNB-75 CNS; 85.2% with SNB-19 CNS; 84.5% in the assay on U251 CNS; 68.8% in the assay with PC-3 prostate. Moreover, the growth in the assay with SK-MEL-5 melanoma is 71.6%; with UACC-62 melanoma it was 103%; in the assay on LOX IMVI melanoma, 103%; in the assay on SK-MEL-28 melanoma, 110%; with SK-MEL-2 melanoma, 72%; in the assay on EKVX NSCLC, 94.8%. Further, the growth with SN12C renal was 116%; with UO-31 renal, 97.7%; with TK-10 renal, 104%; in the assay on CAKI-1 renal, 90.6%; in the assay with A498 renal, 85.3%; in the assay with CCRF-CEM leukemia, 23.5%. Besides, the growth in the assay on MOLT-4 leukemia was 34.6%.

Take `CC(C)c1ccc(-n2c(=S)[nH]c3sc4c(c3c2=O)CCC(=O)C4)cc1`: the growth is 45.9% in the assay with HCT-15 colon; 109% in the assay with HT29 colon; 41.6% in the assay with SNB-75 CNS; 26.4% with SNB-19 CNS; 11.8% in the assay on U251 CNS; 7.63% (active) in the assay on PC-3 prostate. The growth in the assay with SK-MEL-5 melanoma was 27.9%; with UACC-62 melanoma, 24.5%; in the assay with LOX IMVI melanoma, 43.3%; with SK-MEL-28 melanoma, 75.7%; in the assay with SK-MEL-2 melanoma, 91.4%; with EKVX NSCLC it was 47%. For the same compound, the growth is 50.8% with SN12C renal; 46.9% in the assay on UO-31 renal; 106% with TK-10 renal; 82% with ACHN renal; 74.2% with CAKI-1 renal; 112% in the assay on A498 renal. In addition, the growth with CCRF-CEM leukemia was 18.2%; with MOLT-4 leukemia, 75.7%.

As for `Fc1ccc2c(c1)c(-c1nc(-c3c[nH]c4ncccc34)cs1)cn2CCCN1CCOCC1`, the growth in the assay on HCT-15 colon is 24.5%; in the assay with HT29 colon, 12.9%; in the assay on SNB-75 CNS, 41.2%; in the assay on SNB-19 CNS, 62.7%; in the assay with U251 CNS it was 30.4%; with PC-3 prostate, 31.9%. In addition, the growth in the assay on SK-MEL-5 melanoma was 43.7%; in the assay with UACC-62 melanoma it was 69.5%; with LOX IMVI melanoma, 33.1%; in the assay with SK-MEL-28 melanoma, 75.4%; in the assay with SK-MEL-2 melanoma, 60.5%; in the assay with EKVX NSCLC, 55.9%. Besides, the growth was 73.9% in the assay on SN12C renal; 31.5% with UO-31 renal; 66.9% in the assay on TK-10 renal; 42.2% with ACHN renal; 56.2% in the assay on CAKI-1 renal; 51% in the assay on A498 renal. Moreover, the results for the growth with CCRF-CEM leukemia and in the assay with MOLT-4 leukemia were 21.8% and 24.8%, respectively.

With `O=C(Nc1ncc(Cc2ccccc2Cl)s1)c1cccs1`, the growth with HCT-15 colon is 32%; in the assay with HT29 colon, 43.6%; with SNB-75 CNS it was 89.6%; in the assay with SNB-19 CNS, 82.9%; with U251 CNS it was 60.8%; with PC-3 prostate, 64%. The growth in the assay on SK-MEL-5 melanoma is 73.3%; in the assay on UACC-62 melanoma it was 45.9%; with LOX IMVI melanoma it was 62.5%; in the assay on SK-MEL-28 melanoma, 85.2%; in the assay with SK-MEL-2 melanoma it was 69.4%; in the assay with EKVX NSCLC, 77.7%. Further, the growth in the assay on SN12C renal is 82.5%; in the assay on UO-31 renal it was 70.8%; in the assay with TK-10 renal, 88%; in the assay with CAKI-1 renal, 41.8%; with A498 renal, 67.1%; in the assay with CCRF-CEM leukemia, 66.2%.

With `COc1cc(C2Cc3ncccc3-c3[nH]c(=O)c4cccnc4c32)cc(OC)c1OC` (configuration not stated), the growth was 16.9% in the assay on HCT-15 colon; 0.572% (active) with HT29 colon; 41.1% in the assay with SNB-75 CNS; 29.2% in the assay on SNB-19 CNS; 15.8% in the assay with U251 CNS; 21.8% in the assay with PC-3 prostate. Also, the growth in the assay with SK-MEL-5 melanoma is 18.6%; in the assay on UACC-62 melanoma, 28.2%; in the assay with LOX IMVI melanoma, 29.2%; in the assay on SK-MEL-28 melanoma, 66.4%; in the assay on SK-MEL-2 melanoma, 19.4%; in the assay on EKVX NSCLC, 44.2%. The growth with SN12C renal is 39.8%; in the assay with UO-31 renal, 38.6%; in the assay on TK-10 renal, 52.6%; in the assay on ACHN renal, 46.4%; in the assay on CAKI-1 renal, 31.8%; with A498 renal, -1.31% (active). The values for the growth in the assay on CCRF-CEM leukemia and with MOLT-4 leukemia were 22.1% and 23.8%, respectively.

Regarding `COc1ccc(/C=C/C(=O)c2cc3c(N)c(C(=O)Nc4ccccc4C)sc3nc2C)cc1`, the growth in the assay with HCT-15 colon was 15.2%; in the assay on HT29 colon, -27.6% (active); with SNB-75 CNS, -0.543% (active); in the assay on SNB-19 CNS it was 6.45% (active); in the assay on U251 CNS it was 9.39% (active); in the assay on PC-3 prostate, 25%. Further, the growth in the assay on SK-MEL-5 melanoma is 17.7%; with UACC-62 melanoma, 16.9%; with LOX IMVI melanoma, 18.7%; in the assay on SK-MEL-28 melanoma, 51.3%; with SK-MEL-2 melanoma, 14.5%; with EKVX NSCLC, 43.3%. Moreover, the growth was 26.4% with SN12C renal; 40.4% in the assay with UO-31 renal; 32% in the assay on TK-10 renal; 38.7% in the assay with ACHN renal; 23.3% in the assay with CAKI-1 renal; 16.7% in the assay on A498 renal. For the same compound, the growth in the assay on CCRF-CEM leukemia was 16.4%; in the assay on MOLT-4 leukemia, 27.6%.
